Molecules are shown by their SMILES. Calls of active or inactive are those of the source. Calls come from the whole dose curve; as a rule, active = well fitted activation curve with a large enough effect; inconclusive = small, poorly fitted or top-dose-only effect; inactive = flat fitted curve, though single readings scatter.

This assay can be described thus: Cellular Toxicity (caspase-3) SK-N-SH (AID 661). The conditions noted are these: SK-N-SH caspase-3 activation, qHTS, DMSO as zero, staurosporine as full; series mostly up to 91.7 µM. The source says:
NIH Chemical Genomics Center [NCGC]
NIH Molecular Libraries Screening Centers Network [MLSCN]
National Institutes of Environmental Health Sciences [NIEHS]
National Toxicology Program [NTP]
We have developed a 1536-well cell-based assay for quantitative high throughput screening (qHTS) against a number of cell lines to determine in vitro caspase 3/7 activity of small molecules. This particular assay uses the SK-N-SH cell line which is derived from human neuroblastoma.
NCGC Assay Protocol Summary:
The Caspase-Glo 3/7 assay (Promega) is a homogeneous method to measure caspase-3 and caspase-7 activities in cultured cells. The quantitation of caspase 3/7 activity is based on the cleavage of a peptide-aminoluciferin substrate. After caspase cleaves the substrate the free aminoluciferin is liberated and serves as the substrate of luciferase, which generates the light. The luminescent signal is proportional to amount of caspase 3/7 activity present.
Using the Caspase-Glo 3/7 assay, the amount of caspase 3/7 activity was measured in the SK-N-SH cell line with complete culture medium following compound treatment for 16 hours. The assay was performed in opaque white 1536-well plates. In the screen, tamoxifen and staurosporine were used as positive controls. Library compounds were measured for their ability to cause the activation of caspase 3/7 in the cell line, as reflected by an increase in luminescence signal, in a concentration-dependent manner. Data were normalized to the controls for basal activity (DMSO only) and 100% stimulation (10 uM staurosporine). AC50 values were determined from concentration-response data modeled with the standard Hill equation.
qHTS protocol for caspase 3/7 assay in SK-N-SH cells
[Step] [Parameter] [Value] [Description]
1. Reagent; 5 uL; 1500 SK-N-SH cells/well
2. Time; 5 hr; 37 °C incubation
4. Controls; 23 nL; Tamoxifen 0.23 uM to 100 uM & staurosporine 1.4 pM to 100 uM
5. Time; 16 hr; 37 °C incubation
6. Reagent; 5 uL; Caspase-Glo 3/7 reagent
7. Time; 1 hr; Room Temperature
8. Detection; Luminescence; Viewlux plate reader
Keywords: caspase 3/7, apoptosis, SK-N-SH cell line, luminescence, NTPHTS, NTPHTS_NCGC, NIEHS, EPA, DSSTox, MLSMR, MLSCN, NIH Roadmap, qHTS, NCGC
As to `CN=C=S`, the result was inactive.
To `CCCCCCCCCc1ccc(O)cc1` belongs “inactive”; to `O=C(Cl)C(Cl)(Cl)Cl`, “inactive”.
The same measure for `ClC(Cl)(Cl)c1ccccc1`: “inactive”.
To `NC(=S)Nc1ccccc1` belongs “inactive”; to `ClC1=C(Cl)C2(Cl)C3C4CC(C5OC45)C3C1(Cl)C2(Cl)Cl` (stereo not given), “inactive”.
`C=CC1CC=CCC1` (stereo not given): the outcome was inactive.
The same measure for `N#CCCCl`: “inactive”; for `c1ccc2c(c1)CCCC2`: “inactive”; for `Cc1cccc([N+](=O)[O-])c1`: “inactive”.
The same measure for `OCC(Br)CBr` (stereo not given): “inactive”; for `O=C=NC1CCCCC1`: “inactive”.
Take `Cc1ccc([N+](=O)[O-])cc1C`: the outcome was inactive.
To `CCN(CC)c1ccccc1` belongs “inactive”; to `C=C(Cl)Cl`, “inactive”.
`Brc1ccccc1`: the compound was called inactive.
To `COP(=S)(OC)Oc1ccc([N+](=O)[O-])cc1` belongs “inactive”; to `O=[N+]([O-])c1ccc(Cl)c(Cl)c1`, “inactive”.
Take `CC(C)(C)OOC(C)(C)C`: the compound was classed as inactive.
The same measure for `Clc1nc(Cl)nc(Nc2ccccc2Cl)n1`: “inactive”.
The same measure for `O=[N+]([O-])c1cccc2ccccc12`: “inactive”; for `CCCCCCCC(=O)Cl`: “inactive”.
Regarding `CC(=O)[O-].CC(=O)[O-].O.O.O.[Pb+2]`, the result was inactive.
To `CCC[CH2][Sn]([Cl])([Cl])[Cl]` belongs “inactive”; to `Cc1ccc2ccccc2c1`, “inactive”.
The same measure for `C/C=C/c1ccc2c(c1)OCO2`: “inactive”; for `COc1ccc(C=O)cc1OC`: “inactive”; for `CNC(=O)O/N=C/C(C)(C)SC`: “inactive”.
As to `C=CC(=C)C`, the result was inactive.
For the compound `C=CC(=O)OCC`, the call was inactive.
To `C[C@]12CC[C@H]3[C@@H](CCC4=CC(=O)CC[C@@]43C)[C@@H]1CC[C@@H]2O` belongs “inactive”; to `Cc1ccccc1N`, “inactive”.
The same measure for `Nc1c(Cl)c(Cl)nc(C(=O)O)c1Cl`: “inactive”; for `C=CCc1ccc2c(c1)OCO2`: “inactive”.
For `C=CCc1ccc(OC)cc1`, the outcome was inactive.
As to `COc1ccc(N)cc1`, the compound was classed as inactive.
The same measure for `Clc1cc(Cl)c(-c2cc(Cl)c(Cl)cc2Cl)cc1Cl`: “inactive”; for `ClC1=C(Cl)C2(Cl)C3C(Cl)C=CC3C1(Cl)C2(Cl)Cl` (stereo not given): “inactive”; for `CC(C)(c1ccccc1)c1ccc(O)cc1`: “inactive”.
`CC(C)(C)OO`: the call was inactive.
